Test results published in PubChem BioAssay (Tox21).
Records with an inconclusive call do not appear. Calls of active or inactive are those of the source. Unless noted, calls follow the shape of the full dose curve.

Legend:
[1] = Nuclear factor erythroid 2-related factor 2/antioxidant responsive element (Nrf2/ARE) small molecule agonists: qHTS cell viability counter screen in human keratinocytes (AID 1919968; active = well fitted curve in the direction sought with a large enough effect in the repeat runs; an effect the other way counts as inactive or inconclusive; also: nearly all actives have a fitted effect of over 55% in size; also: potency is read from the fitted curve at half-maximal effect)
Procedure, shortened: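 HaCaT ARE reporter line, 1,500 cells/well; 5 h settle, 37 C/5% CO2; cpd in DMSO pinned; 23 h exposure; CellTiter-Fluor, 1 h; fluorescence.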

[2] = Nuclear factor erythroid 2-related factor 2/antioxidant responsive element (Nrf2/ARE) small molecule agonists: luciferase reporter gene qHTS assay in human keratinocytes (AID 1919969); also: nearly all actives have a fitted effect of over 35% in size; also: potency is read from the fitted curve at half-maximal effect
[3] = target: KiSS-1 receptor (Homo sapiens) (UniProt Q969F8); test: Human kisspeptin (KISS1R) small molecule agonists, calcium flux assay in KISS1R-HEK293 cells (AID 1920064; active = well fitted curve in the direction sought with a large enough effect in the repeat runs; an effect the other way counts as inactive or inconclusive)
Procedure, shortened: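 Stable human KISS1R HEK293 line; 18 h plating, 37 C/5% CO2; calcium dye 1 h 37 C; compound pin transfer; kinetic fluorescence Ex/Em 480/540, 3 min.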

[4] = G protein-coupled receptor (GPCR) small molecule agonists, calcium flux assay: HEK293 wild type cell line counter screen (AID 1920065)
Procedure, shortened: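 Kinetic fluorescence at Ex/Em 480/540, recorded every second over 3 min, served as the read-out after compound addition. Each compound was tested at 15 concentrations in triplicate on cells pre-loaded with calcium dye for 1 h.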

[5] = p53 small molecule agonists, cell-based qHTS assay with human liver microsomes (AID 1963577)
Procedure, shortened: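 Compounds act here after metabolic activation: human liver microsomes and NADPH, both at 0.5 mg/mL final, were co-added to p53RE-bla cells. Incubation ran 16 h at 37 C, followed by LiveBLAzer detection.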

[6] = p53 small molecule agonists, cell-based qHTS assay with rat liver microsomes (AID 1963578)
Procedure, shortened: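 Read-out is beta-lactamase reporter fluorescence (LiveBLAzer, 2 h, room temperature, dark) in p53RE-bla cells treated 16 h at 37 C with compound, rat liver microsomes and NADPH, both 0.5 mg/mL final.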

[7] = p53 small molecule agonists, cell-based qHTS assay with human liver microsomes: qHTS cell viability counter screen (AID 1963579); also: nearly all actives have a fitted effect of over 45% in size
Procedure, shortened: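 Cells carrying the p53 response-element beta-lactamase reporter are treated for 16 h at 37 C with test compounds in the presence of human liver microsomes and NADPH (both 0.5 mg/mL final); ATP-based CellTiter-Glo luminescence then reports viability.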

[8] = p53 small molecule agonists, cell-based qHTS assay: qHTS cell viability counter screen (AID 1963581); also: nearly all actives have a fitted effect of over 45% in size
Procedure, shortened: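 HCT-116 p53RE-bla cells, 4,000/well, plated 5 h before compound pin transfer; 16 h at 37 C; bla substrate 2 h RT; then CellTiter-Glo, 30 min RT, luminescence.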

[9] = target: 5-hydroxytryptamine receptor 2A (Homo sapiens) (UniProt P28223); test: 5-hydroxytryptamine receptor 2A (HTR2A) small molecule agonists, cell-based qHTS assay (AID 1963587); also: nearly all actives have a fitted effect of over 30% in size; also: potency is read from the fitted curve at half-maximal effect
Procedure, shortened: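 CHO cells stably expressing human HTR2A, plated 18 h, loaded with calcium dye 1 h at 37 C. Agonist mode: compounds added and intracellular calcium fluorescence recorded kinetically for 2 min at 1 sec intervals.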

[10] = target: Muscarinic acetylcholine receptor M1 (Homo sapiens) (UniProt P11229); test: Cholinergic receptor muscarinic 1 (CHRM1) small molecule agonists, cell-based qHTS assay (AID 1963589); also: nearly all actives have a fitted effect of over 35% in size
Procedure, shortened: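 Human M1 in stable CHO line; 18 h plating, 1 h dye load 37 C; cpd added (agonist mode); Ca2+ fluorescence kinetic read, 1 s intervals; 15 conc, 3 runs.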

[11] = cAMP Responsive Elements (CRE) small molecule antagonists, cell-based qHTS assay (AID 1963591; active = well fitted inhibition curve with a large enough effect in the signal ratio in the repeat runs, not every such curve was filed as active; the % refers to the signal ratio)
Procedure, shortened: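 Beta-lactamase reporter read by FRET substrate (LiveBLAzer B/G) after 2 h at room temperature. CRE-bla HEK293T cells had received compound plus 0.25 uM (final) NKH477 for 3 h at 37 °C.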

[12] = target: Beta-2 adrenergic receptor (Homo sapiens) (UniProt P07550); test: Adrenergic beta2 receptor (ADRB2) small molecule antagonists, cell-based qHTS assay (AID 1963592); also: series mostly up to about 92 µM; nearly all actives have a fitted effect of over 50% in size
Procedure, shortened: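 Cells (CHO, stable ADRB2 overexpression) incubated 18-20hr at 37C; compounds added from DMSO; agonist mix (1nM isoproterenol, 100uM IBMX, 25uM Ro-20-1724) added; 0.5hr RT; d2-cAMP and anti-cAMP-cryptate added; 1hr RT; 665/615 nm read.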

[13] = target: Beta-2 adrenergic receptor (Homo sapiens) (UniProt P07550); test: Adrenergic beta2 receptor (ADRB2) small molecule agonists, cell-based qHTS assay (AID 1963593);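 also: CHO cells stably overexpressing human ADRB2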
Procedure, shortened: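 CHO cells stably over-expressing ADRB2 were plated overnight at 37C, then dosed with compounds plus a stimulation mix containing 100uM IBMX and 25uM Ro-20-1724 for 0.5hr at room temperature. cAMP was measured by HTRF competition, 1hr.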

[14] = target: D(2) dopamine receptor (Homo sapiens) (UniProt P14416); test: Dopamine D2 receptor (DRD2) small molecule antagonists, cell-based qHTS assay (AID 1963595; active = well fitted inhibition curve with a large enough effect in the signal ratio in the repeat runs, with a control signal flat; the % refers to the signal ratio)
Procedure, shortened: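 Readout: HTRF cAMP, cAMP-d2 competing with cellular cAMP for anti-cAMP cryptate, read after 1 h. Cells: DRD2-HEK293. Conditions: 0.1 mM Ro20-1724, 12 nM quinpirole, 200 nM NKH477, 30 min RT.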

[15] = p53 small molecule agonists, cell-based qHTS assay with rat liver microsomes: qHTS cell viability counter screen (AID 1963580); also: nearly all actives have a fitted effect of over 45% in size
Procedure, shortened: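 p53RE-bla HCT-116 cells were exposed 16 h at 37 C to compounds with rat liver microsomes (0.5 mg/mL) and NADPH (0.5 mg/mL). Viability was measured in the same wells as ATP content by CellTiter-Glo luminescence.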

[16] = target: 5-hydroxytryptamine receptor 2A (Homo sapiens) (UniProt P28223); test: 5-hydroxytryptamine receptor 2A (HTR2A) small molecule antagonists, cell-based qHTS assay (AID 1963586); also: nearly all actives have a fitted effect of over 45% in size; also: potency is read from the fitted curve at half-maximal effect
Procedure, shortened: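 Antagonist-mode intracellular calcium assay: DOI (4 nM) added after 5 min compound pre-incubation at room temperature to dye-loaded HTR2A-CHO cells. Fluorescence followed for 3 min, sampled every second.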

[17] = target: Muscarinic acetylcholine receptor M1 (Homo sapiens) (UniProt P11229); test: Cholinergic receptor muscarinic 1 (CHRM1) small molecule antagonists, cell-based qHTS assay (AID 1963588); also: nearly all actives have a fitted effect of over 40% in size
Procedure, shortened: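 CHRM1-CHO calcium-flux assay, antagonist mode. Cells were seeded 18 h, dye-loaded 1 h at 37 C and given compound for 5 min at RT, then acetylcholine was added at 50nM. FDSS fluorescence was read 3 min; 15 concentrations, three runs.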

[18] = cAMP Responsive Elements (CRE) small molecule agonists, cell-based qHTS assay (AID 1963590)
Procedure, shortened: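 HEK 293T CRE-bla, 2,000 cells/well, 18 h preincubation 37 C/5% CO2; cpds (DMSO) pinned, 3 h; LiveBLAzer B/G FRET substrate, 2 h RT.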

[19] = target: D(2) dopamine receptor (Homo sapiens) (UniProt P14416); test: Dopamine D2 receptor (DRD2) small molecule agonists, cell-based qHTS assay (AID 1963594); also: nearly all actives have a fitted effect of over 35% in size
Procedure, shortened: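 HEK293 cells stably expressing human DRD2, pre-treated with PDE inhibitor Ro20-1724 (0.1 mM final) and compound 10 min at room temperature, then stimulated with NKH477 (200nM […]) for 30 min. cAMP read by HTRF (665/620 nm).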

[20] = p53 small molecule agonists, cell-based qHTS assay (AID 1963582; active = well fitted activation curve with a large enough effect in the signal ratio in the repeat runs, not every such curve was filed as active; the % refers to the signal ratio)
Procedure, shortened: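 Reporter line: p53RE-bla. Pre-incubation 5 h, 37 C, 5% CO2; compound (DMSO, pin tool) 16 h, 37 C; B/G FRET substrate 2 h RT; fluorescence intensity read.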
% is scaled to controls: 0 for no effect and ±100 for the full control effect.

Chain of 5-hydroxytryptamine receptor 2A (Homo sapiens) (P28223 whole entry, looked up): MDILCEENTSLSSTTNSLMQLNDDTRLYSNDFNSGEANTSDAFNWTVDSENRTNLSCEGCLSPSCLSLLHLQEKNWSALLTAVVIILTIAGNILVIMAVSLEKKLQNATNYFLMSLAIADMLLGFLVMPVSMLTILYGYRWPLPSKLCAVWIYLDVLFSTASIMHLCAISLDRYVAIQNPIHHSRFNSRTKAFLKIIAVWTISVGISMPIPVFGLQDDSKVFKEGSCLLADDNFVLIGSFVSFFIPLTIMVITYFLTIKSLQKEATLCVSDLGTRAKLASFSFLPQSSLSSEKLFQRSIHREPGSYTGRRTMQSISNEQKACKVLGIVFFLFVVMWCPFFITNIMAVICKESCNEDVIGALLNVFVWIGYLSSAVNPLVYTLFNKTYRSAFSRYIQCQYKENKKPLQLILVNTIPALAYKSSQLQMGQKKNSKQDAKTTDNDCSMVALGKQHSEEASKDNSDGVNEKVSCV
Chain of KiSS-1 receptor (Homo sapiens) (Q969F8 whole entry, looked up): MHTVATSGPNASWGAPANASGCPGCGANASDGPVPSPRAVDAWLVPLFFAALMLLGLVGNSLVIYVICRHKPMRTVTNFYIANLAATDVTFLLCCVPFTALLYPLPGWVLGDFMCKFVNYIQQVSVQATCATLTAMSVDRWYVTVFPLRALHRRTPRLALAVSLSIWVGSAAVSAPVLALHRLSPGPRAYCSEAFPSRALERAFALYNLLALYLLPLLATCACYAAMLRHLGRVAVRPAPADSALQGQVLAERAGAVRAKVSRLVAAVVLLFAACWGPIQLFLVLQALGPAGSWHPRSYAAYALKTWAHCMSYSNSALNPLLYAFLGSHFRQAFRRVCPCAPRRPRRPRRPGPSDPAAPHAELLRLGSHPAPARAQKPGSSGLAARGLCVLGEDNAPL
Chain of Muscarinic acetylcholine receptor M1 (Homo sapiens) (P11229 whole entry, looked up): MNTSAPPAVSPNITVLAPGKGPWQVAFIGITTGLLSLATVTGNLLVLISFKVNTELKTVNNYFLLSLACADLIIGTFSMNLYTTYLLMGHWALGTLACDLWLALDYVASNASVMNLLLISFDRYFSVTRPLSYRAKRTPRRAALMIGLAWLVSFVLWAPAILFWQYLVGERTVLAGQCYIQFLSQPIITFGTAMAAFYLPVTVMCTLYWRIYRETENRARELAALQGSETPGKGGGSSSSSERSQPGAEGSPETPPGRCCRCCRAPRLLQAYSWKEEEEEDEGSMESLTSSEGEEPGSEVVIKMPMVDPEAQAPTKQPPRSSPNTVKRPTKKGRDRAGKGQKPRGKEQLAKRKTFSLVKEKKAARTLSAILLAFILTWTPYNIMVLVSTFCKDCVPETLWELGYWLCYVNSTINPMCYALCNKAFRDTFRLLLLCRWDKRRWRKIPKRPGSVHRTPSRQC
Chain of Beta-2 adrenergic receptor (Homo sapiens) (P07550 whole entry, looked up): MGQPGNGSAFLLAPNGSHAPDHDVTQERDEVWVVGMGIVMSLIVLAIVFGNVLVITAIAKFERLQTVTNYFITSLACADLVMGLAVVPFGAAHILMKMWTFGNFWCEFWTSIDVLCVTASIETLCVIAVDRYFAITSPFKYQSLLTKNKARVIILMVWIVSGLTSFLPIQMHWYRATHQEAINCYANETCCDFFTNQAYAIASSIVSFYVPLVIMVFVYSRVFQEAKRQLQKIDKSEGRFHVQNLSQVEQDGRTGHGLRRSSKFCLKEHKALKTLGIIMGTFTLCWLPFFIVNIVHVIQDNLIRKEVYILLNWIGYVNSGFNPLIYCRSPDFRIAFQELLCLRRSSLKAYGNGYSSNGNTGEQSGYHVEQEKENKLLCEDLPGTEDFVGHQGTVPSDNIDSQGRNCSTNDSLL
Chain of D(2) dopamine receptor (Homo sapiens) (P14416 whole entry, looked up): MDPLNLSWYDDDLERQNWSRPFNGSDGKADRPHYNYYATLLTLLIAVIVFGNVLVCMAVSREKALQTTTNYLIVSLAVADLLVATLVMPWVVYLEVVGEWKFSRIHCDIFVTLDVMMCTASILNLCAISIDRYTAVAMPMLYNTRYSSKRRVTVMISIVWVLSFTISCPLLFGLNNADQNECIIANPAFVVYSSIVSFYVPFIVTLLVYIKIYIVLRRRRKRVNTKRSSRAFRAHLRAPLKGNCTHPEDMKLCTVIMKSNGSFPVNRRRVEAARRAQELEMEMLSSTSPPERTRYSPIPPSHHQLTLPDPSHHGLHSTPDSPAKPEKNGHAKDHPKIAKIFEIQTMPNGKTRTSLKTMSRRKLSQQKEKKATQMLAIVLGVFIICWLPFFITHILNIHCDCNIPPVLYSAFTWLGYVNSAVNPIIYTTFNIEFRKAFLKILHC

O=S(=O)(C(Cl)(Cl)Cl)C(Cl)(Cl)Cl
active: Potency [1] 24.3 µM | Potency [2] 8.63 µM | Potency [9] 49 µM
inactive: Potency [3] | Potency [4] | Potency [5] | Potency [6] | Potency [7] | Potency [8] | Potency [10] | Potency [11] | Potency [12] | Potency [13] | Potency [14]

Clc1c(Cl)c(Cl)c(Cl)c(Cl)c1Cl
inactive: activity change, negative = cytotoxicity [1] 1.8% [at 8.39 µM] | activity, positive = activation [2] 1.26% [at 8.39 µM] | activation [3] 2.59% [at 6.97 µM] | activation [4] 0.0562% [at 5.23 µM] | activation [5] -0.641% [at 5.99 µM] | activation [6] -0.077% [at 5.99 µM] | activity change, negative = cytotoxicity [7] -8.08% [at 5.99 µM] | activity change, negative = cytotoxicity [15] 3.81% [at 5.99 µM] | activity change, negative = cytotoxicity [8] 19.3% [at 5.99 µM] | activity, negative = inhibition [16] 3.79% [at 5.62 µM] | activation [9] -3.36% [at 7.02 µM] | activity, negative = inhibition [17] 4.33% [at 5.58 µM] | activation [10] 0.839% [at 6.97 µM] | activation [18] 0.371% [at 8.39 µM] | activity change, negative = inhibition [11] -9.17% [at 8.39 µM] | activity change, negative = inhibition [12] -5.22% [at 8.39 µM] | activation [13] 15.9% [at 8.39 µM] | activation [19] -1.37% [at 8.39 µM] | activity change, negative = inhibition [14] -2.06% [at 8.38 µM]

C[C@]12C=CC(=O)C=C1CC[C@@H]1[C@@H]2CC[C@@]2(C)[C@H]1CC[C@]2(C)O
inactive: Potency [1] | Potency [2] | Potency [3] | Potency [4] | Potency [5] | Potency [6] | Potency [7] | Potency [15] | Potency [20] | Potency [16] | Potency [9] | Potency [10] | Potency [12] | Potency [19] | Potency [14]

CO/N=C(\C(=O)OC)c1ccccc1CO/N=C(\C)c1cccc(C(F)(F)F)c1
inactive: Potency [1] | Potency [2] | Potency [3] | Potency [4] | Potency [5] | Potency [6] | Potency [7] | Potency [15] | Potency [8] | Potency [16] | Potency [9] | Potency [17] | Potency [10] | Potency [11] | Potency [12] | Potency [14]

[CH3][Hg][Cl]
active: Potency [1] 6.09 µM | Potency [2] 2.43 µM | Potency [9] 38.8 µM
inactive: Potency [3] | Potency [4] | Potency [5] | Potency [6] | Potency [7] | Potency [15] | Potency [8] | Potency [16] | Potency [10] | Potency [11] | Potency [13] | Potency [19] | Potency [14]

COc1cc(CCN)cc(OC)c1OC
active: Potency [16] 0.182 µM | Potency [9] 0.0752 µM
inactive: Potency [1] | Potency [2] | Potency [3] | Potency [4] | Potency [5] | Potency [6] | Potency [7] | Potency [15] | Potency [20] | Potency [17] | Potency [10] | Potency [18] | Potency [11] | Potency [19] | Potency [14]
